Results from PubChem BioAssay (NCI).
Compounds without any hit were thinned out: in the full panel of roughly 83,000, 20% have a hit.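 Results are percent growth after 48 hours of single-concentration exposure. 100 means growth as in untreated cells, lower positive values show inhibition; negative values down to -100 show cell death.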 Unmarked numbers belong to inactive results. Calls of active or inactive are those of the source. The calls were made as follows: active = growth percent below 10; inactive = the rest.

test system: U251 CNS; assay: NCI-60 one-dose screen, 48 h (100 = growth as untreated, 0 = no growth, -100 = all killed); conditions: 10 µM unless noted

| SMILES | growth |
| --- | --- |
| Cn1cc(-c2cc3nc(-c4cn(C)c5ncccc45)cc(N)n3n2)c2cc(Cl)ccc21 | -79.7% (active) |
| CC12CC[C@@H]3[C@]4(C)COC(c5c(F)cccc5F)O[C@@H]4CC[C@@]3(C)[C@@H]1CC(C1=CCOC1=O)O2 (stereo partly drawn) | 80% |
| Cc1nc(Nc2ncc(C(=O)Nc3c(C)cccc3Cl)s2)cc(N2CCN(CCCNC(=O)COc3ccc(C4CCC(=O)NC4=O)cc3)CC2)n1 (stereo not drawn) | 62.6% |
| Cn1cc(NC(=O)c2cc(NC(=O)c3ccc(/C=C/c4ccccc4)cc3)cn2C)cc1C(=O)NCCCN1CCOCC1 | -69.2% (active) |
| Cc1ccccc1[C@H]1C(C(=O)c2ccc(Cl)cc2)C2(N[C@@H]1c1ccccc1)C(=O)Nc1ccc(Br)cc12 (stereo partly drawn) | -3.71% (active) |
| Brc1ccc(N/N=C/c2c[nH]c3ccc(Br)cc23)nc1 | -63.5% (active) |
| C=C1CCC2C3(C)COC(c4ccccc4)OC3CCC2(C)C1CC(Sc1ccccc1)C1=CCOC1=O (stereo not drawn) | 17.5% |
| Clc1cccc(N/N=C/c2c[nH]c3ccc(Br)cc23)n1 | 17.1% |
| COc1c(F)ccc(C(=O)Nc2ccc3nc(NC(=O)C4CCCN(S(=O)(=O)c5cccc(C(F)(F)F)c5)C4)sc3c2)c1F (stereo not drawn) | 69.8% |
| O=c1oc2ccc(Br)cc2cc1C1=CSc2nc3sc4c(c3c(=O)n2N=C1)CCCC4 | 99.3% |
| CC(=O)/C=C/c1cccc2c1C(=O)NC(C)(c1cc3cc(Br)ccc3oc1=O)N2 (stereo not drawn) | 18.6% |
| O=c1[nH]c(=O)c2c(-c3cc4ccccc4oc3=O)ccnc2[nH]1 | 19.5% |
| O=C(/C=C/Nc1ccc2oc(=O)ccc2c1)c1cc2cc(Br)ccc2oc1=O | 102% |
| CC1(c2cc3cc(Cl)ccc3oc2=O)NC(=O)c2c(/C=C/C(=O)OC3CC4CCC3(C)C4(C)C)cccc2N1 (stereo not drawn) | 52.5% |
| COc1ccc(-c2ccnc(SCc3cc4ccccc4[nH]c3=O)n2)cc1OC | -13.5% (active) |
| CC12CC[C@@H]3[C@]4(C)COC(c5cn[nH]c5-c5cccc(Br)c5)O[C@@H]4CC[C@@]3(C)[C@@H]1CC(C1=CCOC1=O)O2 (stereo partly drawn) | 32.1% |
| O=C(c1ccc(OCCN2CCOCC2)cc1)C1[C@H](c2ccc(Cl)cc2)[C@@H](c2ccccc2)NC12C(=O)Nc1ccc(Br)cc12 (stereo partly drawn) | 22.6% |
| COc1ccc2c(c1)c(/C=N/Nc1ccc3ccccc3n1)cn2C | 7.9% (active) |
| CN(C)CCOc1ccc(C(=O)C2[C@H](c3ccc(Cl)cc3)[C@@H](c3ccccc3)NC23C(=O)Nc2ccc(Br)cc23)cc1 (stereo partly drawn) | -93.2% (active) |

| SMILES | growth |
| --- | --- |
| O=c1[nH]c2ccc(Cl)cc2cc1CSc1nccc(-c2ccc(Cl)cc2)n1 | 47.4% |
| COc1cccc(/C=C/c2nc3ccccc3c(=O)n2CC(=O)Nc2ccc(Cl)cc2)c1 | 27.8% |
| CCCSc1nc(Nc2ccc(S(N)(=O)=O)cc2)c(C#N)c(-c2cc(OC)c(OC)c(OC)c2)n1 | 27.4% |
| CC(/C=C1\SC(=S)N(CCCC(=O)NC(CC(C)C)C(=O)O)C1=O)=C\c1ccccc1 (stereo not drawn) | 79.6% |
| COc1ccc(/C=C/c2nc3ccccc3c(=O)n2CC(=O)Nc2ccc(Cl)cc2)cc1 | 10.9% |
| Cn1cc(-c2cc3nc(-c4cn(C)c5ncc(Br)cc45)cc(N)n3n2)c2cc(Cl)ccc21 | -67.9% (active) |
| Cn1cc(-c2cc(N)n3nc(-c4cn(C)c5ncccc45)cc3n2)c2cccnc21 | -46.1% (active) |
| Cc1ccc([C@H]2C(C(=O)c3ccc(Cl)cc3)C3(N[C@@H]2c2ccccc2)C(=O)Nc2ccc(Cl)cc23)cc1 (stereo partly drawn) | 47.9% |
| O=C(Cn1c(/C=C/c2ccccc2)nc2ccccc2c1=O)Nc1ccc(Cl)cc1 | 20.1% |
| CC12CC[C@@H]3[C@]4(C)COC(c5cn[nH]c5-c5cccc(Cl)c5)O[C@@H]4CC[C@@]3(C)[C@@H]1CC(C1=CCOC1=O)O2 (stereo partly drawn) | 38.6% |
| CCCCSc1nc(Nc2ccc(S(N)(=O)=O)cc2)c(C#N)c(-c2cc(OC)c(OC)c(OC)c2)n1 | 43.3% |
| CCOC(=O)/C=C/c1cccc2c1C(=O)NC(C)(c1cc3cc(Cl)ccc3oc1=O)N2 (stereo not drawn) | 33.9% |
| O=C(c1ccc(OCCN2CCOCC2)cc1)C1[C@H](c2ccc(Cl)cc2)[C@@H](c2ccccc2)NC12C(=O)Nc1ccc(Cl)cc12 (stereo partly drawn) | 25.3% |
| CC(C)c1sc(NC(=O)c2cc(NC(=O)c3cc(NC(=O)c4nccn4C)cn3C)cn2C)nc1C(=O)NCCCN(C)C | 30.2% |
| COc1c(F)ccc(C(=O)Nc2ccc3nc(NC(=O)C4CCCN(S(=O)(=O)c5ccc(Cl)cc5)C4)sc3c2)c1F (stereo not drawn) | 70.3% |
| O=C(N1c2ccccc2Sc2ccccc21)n1ccc2cccnc21 | 51.3% |
| Cn1cc(-c2cc(N)n3nc(-c4cn(C)c5ncc(Br)cc45)cc3n2)c2cc(Br)cnc21 | -62.1% (active) |
| CC1=C(C#N)C2=NNCC(c3ccccc3)=NN2C(c2ccccc2)=C1 | 96.2% |
| C=C1CC[C@@H]2[C@]3(C)COC(c4cn[nH]c4-c4ccc(F)cc4)O[C@@H]3CC[C@@]2(C)[C@@H]1C/C=C1/C(=O)OCC1O (stereo partly drawn) | -83.2% (active) |
